Screen size: about 320,000 compounds; about 22,000 (6.9%) were called active. Another 27% or so got no clear call; they are omitted. Many of the other results were omitted from the sample, so actives are more common in it than they were. Unmarked numbers belong to inactive results. The call rests on the fitted dose curve; in most records, active means well fitted inhibition curve with a large enough effect; inconclusive means small, poorly fitted or top-dose-only effect, or another doubt; inactive means no such curve, though single readings can be large or run the other way.
Assay: Primary qHTS for delayed death inhibitors of the malarial parasite plastid, 96 hour incubation
Conditions: P. falciparum luciferase reporter growth; series mostly up to 28.7 µM; activity change, negative = inhibition: at the top concentration
Summary of the method: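 P. falciparum expressing integrated firefly luciferase, in erythrocytes at 2% hematocrit, 0.05% parasitemia, incubated with compounds 96 h at 37 C, 5% CO2. Growth inhibition read as loss of luminescence; two-generation exposure targets delayed-death apicoplast inhibitors.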
On the % scale 0 is the no-effect control and ±100 the full control effect; potency means the concentration at half of the fitted maximal effect.

Row | SMILES | activity change, negative = inhibition | Potency
1 | O=S(=O)(Nc1cccc(Oc2ccc(Cl)cc2)n1)c1ccc(F)cc1 | 5.23% | –
2 | C=CCN(C(=O)Nc1ccc2c(c1)nc(C)n2C)c1ccccc1 | 128% | –
3 | Cc1cc(C)c(C#N)c(Nc2cccc(Br)c2)n1 | -2.25% | –
4 | CC(=O)N1CCC(C(=O)OCc2ccc(Cl)cc2)(c2ccccc2)CC1 | -22% | –
5 | Cc1cc(NC(=O)CSc2nnnn2-c2ccc(F)cc2)no1 | 11.3% | –
6 | Cc1ccc(Cl)c(OCC(=O)N2CCc3ccccc3C2)c1 | -26.9% | –
7 | COc1ccc([C@H]2CC(=O)C=C(c3ccc(C)cc3)C2)cc1 | -34.7% | –
8 | CNS(=O)(=O)c1cccc(C(=O)NC2CCCc3ccccc32)c1 (stereo not given) | -8.59% | –
9 | COc1ccccc1C(=O)NNC(=O)CCN1C(=O)/C(=C\c2ccccc2)SC1=S | -14.8% | –
10 | CC(C)(C)NC(=O)NC(=O)CN1CCC(Cc2ccccc2)CC1 | -37.5% | –
11 | COc1cccc(CN(C)CC(O)COC(c2ccccc2)c2ccccc2C)c1 (stereo not given) | – | 5.86 µM (active)
12 | CCOc1ccccc1Nc1ccc2nonc2c1[N+](=O)[O-] | 17.1% | –
13 | O=C(Nc1cc(C(F)(F)F)ccc1Cl)C(=O)N1CCCCC1 | 33.5% | –
14 | Cn1c(-c2ccc(F)cc2)cc2onc(-c3ccccc3Cl)c2c1=O | 69.3% | –
15 | CCOc1cc(/C=C(/C#N)c2ccc(Cl)cc2)cc(Cl)c1OCC(=O)O | – | 13.1 µM (active)
16 | COc1ccc(CN2CCN(Cc3ccc(OC)c(OC)c3OC)CC2)cc1 | -5.74% | –
17 | CCc1noc(C)c1C(=O)Nc1nc(-c2ccccc2)cs1 | 50.8% | –
18 | C/C(=N\NC(N)=S)c1ccncc1 | 17.4% | –
19 | COc1ccc(OCC(=O)NNC(=O)c2ccc(-c3ccccc3)cc2)cc1 | -17.4% | –
20 | CCCN1CCn2c3c(c4cc(Br)ccc42)CCCC31 (stereo not given) | – | 1.85 µM (active)
21 | C=CCC1(CC=C)CCCN1C(=O)CC1C(=O)NCCN1Cc1ccccc1OC (stereo not given) | – | 10.4 µM (active)
22 | COCCOC(=O)c1[nH]c2c(c1C)C(=O)CC(c1ccc(OC)cc1)C2 (stereo not given) | 10.5% | –
23 | CC1(C)C2CCC1(CS(=O)(=O)NCCc1c[nH]c3ccccc13)C(=O)C2 (stereo not given) | -23.1% | –
24 | COC(=O)CN1C(=O)[C@H]2[C@@H](C3CC3)N3C(=O)CN(Cc4ccc(-c5ccccc5)cc4)C(=O)[C@@]3(Cc3ccccc3)[C@H]2C1=O | 40.9% | –
25 | CC(C)(C)SCCSC1=CC(=O)CC(c2ccccc2)C1 (stereo not given) | 35.7% | –

Row | SMILES | activity change, negative = inhibition | Potency
26 | S=C1Nc2cc(Cl)ccc2Sc2ccccc21 | 16.5% | –
27 | COC(=O)c1ccc(S(=O)(=O)N(CCO)Cc2ccccc2)n1C | 4.12% | –
28 | CCn1cc(C(=O)N[C@@H](C)C(=O)NCCO)c(=O)c2cc3c(cc21)OCO3 | 39.3% | –
29 | COc1cc(-c2n[nH]c(=S)n2Cc2ccccc2)cc(OC)c1OC | -5.2% | –
30 | O=C(CCC1CCN(C(=O)c2cccc(Cl)c2F)CC1)Nc1ccccc1 | -20.8% | –
31 | O=C(COc1cccc2c1CCNC2=O)NC1CCCCC1 | -3.31% | –
32 | CCCn1nnc2sc3c(c2c1=O)CCC(C)C3 (stereo not given) | – | 11.7 µM (active)
33 | O=C(C1CC1)N1N=C(c2ccc(Br)cc2)CC1(O)C(F)(F)F (stereo not given) | -6.38% | –
34 | CC(CCc1ccccc1)NC(=O)COC(=O)c1ccc(F)cc1 (stereo not given) | -9.38% | –
35 | O=C(Nc1ccccc1)N1CCN(C2c3ccccc3-c3ccccc32)CC1 | – | 2.62 µM (active)
36 | Cc1nn(-c2ccccc2)c(C)c1NC(=O)COC(=O)c1cc(Cl)ccc1O | 13.2% | –
37 | CC(C)(C)c1ccc(/C=C/C(=O)NCCCn2ccnc2)cc1 | -22.8% | –
38 | COc1cccc(CNS(=O)(=O)c2cc3c(cc2C)n(C)c(=O)c(=O)n3C)c1 | 16.5% | –
39 | C[C@@H]1CC[C@@]2(OC1)O[C@H]1C[C@H]3[C@@H]4CC=C5C[C@@H](O)[C@H](O)C[C@]5(C)C4CC[C@]3(C)[C@H]1[C@@H]2C (stereo not given in full) | 18.3% | –
40 | CCn1ncc(C2=NOC(C(=O)N3CCN(c4ccccc4)CC3)C2)c1C (stereo not given) | 56.5% | –
41 | Cc1cccc(CCNC(=O)Cn2ncc3c([nH]c4ccc(C)cc43)c2=O)c1 | 10.2% | –
42 | CCN(CC(=O)NCCc1ccccc1)S(=O)(=O)c1ccc(C)cc1 | 4.36% | –
43 | Cc1cc(C)c(S(=O)(=O)n2cc(C(C)C(N)C(=O)O)c3ccccc32)c(C)c1 (stereo not given) | 10.6% | –
44 | CCC(=O)c1cn(CCOc2ccccc2OC)c2ccccc12 | – | 13.1 µM (active)
45 | CCN1C(=O)[C@H]2[C@@H](c3ccc(-c4ccc(F)cc4)cc3)N[C@@](Cc3ccccc3)(C(=O)OC)[C@H]2C1=O | – | 5.86 µM (active)
46 | O=C(O)CSc1ccc(S(=O)(=O)N2CCCC2)cn1 | -27.2% | –
47 | O=C(NCCSCc1ccccc1)c1ccc(Cl)c(S(=O)(=O)N2CCOCC2)c1 | – | 11.7 µM (active)
48 | c1ccc(-c2cc(-c3ccccc3)[nH]n2)cc1 | -17.7% | –
49 | CC(C)(C)C1CCc2c(sc3nc(SCC(N)=O)nc(N)c23)C1 (stereo not given) | – | 9.28 µM (active)
50 | COc1ccc(C(=O)NC(=S)Nc2ccc(N3CCCC3)cc2)cc1OC | -18.8% | –

Source: PubChem BioAssay AID504834 (National Center for Advancing Translational Sciences (NCATS), 2011)
